# Active and inactive are the calls of the source. The calls were made as follows: active = hit-call score of the fitted dose curve at least 0.9, where 1 is the maximum; inactive = score below 0.9.
# Assay: APR_HepG2_MitoMembPot_24hr: Apredica 24-hour HepG2 Assay for Mitochondrial Membrane Potential (AID 2282911)
# Details: imaging, actives raise or lower the signal
# Protocol: APR_HepG2_24hr is a cell-based, multiplexed-readout assay that uses HepG2, a human liver cell line, with measurements taken at 24 hours after chemical dosing in a 384-well plate.APR_HepG2_MitoMembPot_24hr is one of 10 assay component(s) measured or calculated from the APR_HepG2_24hr assay. It is designed to make measurements of dye binding, a form of membrane potential reporter, as detected with fluorescence intensity signals by HCS Fluorescent Imaging technology.Data from the assay component APR_HepG2_MitoMembPot_24hr was analyzed into 1 assay endpoint. This assay endpoint, APR_HepG2_MitoMembPot_24hr, was analyzed with bidirectional fitting relative to DMSO as the negative control and baseline of activity. Using a type of membrane potential reporter, gain or loss-of-signal activity can be used to understand changes in the signaling. Furthermore, this assay endpoint can be referred to as a primary readout, because this assay has produced multiple assay endpoints where this one serves a signaling function. To generalize the intended target to other relatable targets, this assay endpoint is annotated to the cell morphology intended target family, where the subfamily is organelle conformation.
# Cells were treated with dimethyl sulfoxide (DMSO) as a solvent control at a final concentration of 0.5% v/v or with compounds in DMSO with a resulting final DMSO concentration of 0.5% v/v. Compound treatment was done at concentrations of 0.39, 0.78, 1.56, 3.12, 6.24, 12.5, 25, 50, 100, and 200 uM in duplicate on each plate. Cells were treated with compounds for 1, 24, or 72 hr. Carbonyl […] m-chloro-phenylhydrazone (CCCP) and taxol were used as positive controls for mitochondrial function and cytoskeletal stability, respectively; DMSO served as the negative control for this experiment. Cells were fixed by the direct addition of 50 uL formaldehyde in Hank's Balanced Salt Solution (HBSS) to a final concentration of 3.7%. After incubation in the fixation medium for 30 min at room temperature (293-298 K), cells were rinsed twice with HBSS and treated with cell permeabilization buffer (16 uL of 0.5% Triton X-100) for 10 min at room temperature (293-298 K) before labeling. For mitochondrial membrane potential and mitochondrial measurements, pre-fixed cells were incubated with 50 uL of MitoTracker Red CMXRos (Invitrogen) at a concentration of 250 nM for 30 min before fixation. In the remaining cases, post-fixed cells were labeled by incubation with a multiplexed mixture of primary antibodies in HBSS for 60 min at room temperature (293-298 K) to detect immunoreactivity of c-Jun (1:500), phospho-histone H3 (1:100), phospho-histone H2A.x (1:200), p53 (1:400), alpha-tubulin (1:200) and Hoechst 33342 (2 ug/mL). Cells were labeled for multiplexed imaging on two separate plates: a) Hoechst 33342, MitoTracker Red, phospho-histone H3, and alpha-tubulin, and b) Hoechst 33342, phospho-histone H2A.x, and c-Jun. A final rinse with HBSS (50 uL) was performed before analysis. The primary and secondary antibodies for the proteins were phospho-histone H3 (rabbit anti-phospho-histone H3 and FITC-donkey anti-rabbit IgG), phospho-histone H2A.x (mouse anti-phospho-histone H2A.x and FITC-donkey anti-mouse IgG), c-Jun (rabbit anti-phospho-c-Jun and Cy3-donkey anti-rabbit IgG), p53 (sheep anti-p53 and Cy5-donkey anti-sheep IgG), alpha-tubulin (mouse anti-alpha-tubulin and Cy5-donkey anti-mouse IgG). These antibodies are available as the CellCiphr HepG2 assay kit (Millipore).Digital images of each well were captured using a Cellomics ArrayScan VTI (Thermo Scientific Cellomics) (0.8 NA objective, 0.63x optical coupler, and XF-93 filter set) at 20x magnification. The images were acquired using the autofocus feature of the ArrayScan instrument, which entails the following steps. First, the camera focuses on channel 1 (Hoechst 33342), where nuclei are identified. Second, a Z offset of 1 um is used for capturing mitochondria (MitoTracker Red). […]
SMILES,outcome,AC50
CCCCC(CC)COP(=O)(OCC(CC)CCCC)OCC(CC)CCCC (stereo not given),inactive,–
Cc1c(C)c2c(c(C)c1O)CCC(C)(COc1ccc(CC3SC(=O)NC3=O)cc1)O2 (stereo not given),–,96.5 µM (active)
CCCCc1nc2cccnc2n1Cc1ccc(-c2ccccc2-c2nnn[nH]2)cc1,–,23.1 µM (active)
NC1CCCCC1,inactive,–
O=NO,inactive,–
COC(=O)CCCC(=O)OC,inactive,–
CCCCCCCCCC[N+](C)(C)[O-],inactive,–
CC(=O)[C@@]1(O)CC[C@H]2[C@@H]3CCC4=CC(=O)CC[C@]4(C)[C@H]3CC[C@@]21C,inactive,–
CC(=O)OC1CC(C)OC(C)O1 (stereo not given),inactive,–
O=C(NS(=O)(=O)/C=C/c1cccs1)c1ccc(F)cc1Br,inactive,–
O=C(O)c1cccnc1,inactive,–
C=CCCCCCCCCCCCC,inactive,–
O=[Si]=O,inactive,–
OCC(O)CO,inactive,–
CC(C)OC(=O)C(C)(C)Oc1ccc(C(=O)c2ccc(Cl)cc2)cc1,inactive,–
CC(C)NCC(O)c1ccc(O)c(O)c1 (stereo not given),inactive,–
CS(=O)(=O)c1ccc([C@@H](C[C@H]2CCC(=O)C2)C(=O)Nc2cnccn2)cc1Cl,inactive,–
CCCCC(CC)COC(=O)CCCCCCCC(=O)OCC(CC)CCCC (stereo not given),inactive,–
O=C(N[C@@H](c1ccccc1)[C@@H]1CCCCN1)c1cccc(C(F)(F)F)c1Cl,inactive,–
CC(C)c1cccc(C(C)C)c1,inactive,–

SMILES,outcome,AC50
COc1ccc(C(=O)Nc2nc3ccccc3c(NCc3ccccc3)c2C#N)cc1,–,43.4 µM (active)
CCCCCCCC(=O)OC,inactive,–
O=C1c2c(O)cccc2Cc2cccc(O)c21,–,11.1 µM (active)
Cc1cc(SC2=C(O)C[C@@](CCc3ccc(N)cc3)(C(C)C)OC2=O)c(C(C)(C)C)cc1CO,–,0.0797 µM (active)
Nc1nc(=S)c2[nH]cnc2[nH]1,inactive,–
CSc1ccc(Oc2ccc(S(N)(=O)=O)cc2CN(C)C)cc1C,–,100 µM (active)
CC1(C)C(=O)NC(=O)N1CO,inactive,–
NC(=Nc1ccccc1)Nc1ccccc1,inactive,–
CCCCCCC(CCCCCCCCCCC(=O)OCC(COC(C)=O)OC(C)=O)OC(C)=O (stereo not given),inactive,–
Cn1cnc2c1c(=O)[nH]c(=O)n2C,inactive,–
Cc1occc(=O)c1O,inactive,–
CC(=O)CC(c1ccccc1)c1c(O)c2ccccc2oc1=O (stereo not given),inactive,–
S=c1[nH]c2ccccc2s1,–,86.5 µM (active)
C/C=C/c1ccc(OC)cc1,inactive,–
O=Cc1ccccc1C=O,inactive,–
O=C(Oc1ccccc1)c1cccc(C(=O)Oc2ccccc2)c1,inactive,–
C#CC(O)C(CC)CCCC (stereo not given),inactive,–
CCCCC(CC)CO (stereo not given),inactive,–
O=C(O)CN(CC(=O)O)CC(=O)O,inactive,–
CCCCCCCCCCCCCCOS(=O)(=O)O,inactive,–

# — PubChem BioAssay (EPA / NIEHS)
